mcGAS RapidFire: inhibitors of mouse cGAS. 130,000 tested, 0.18% active. recombinant mouse cGAS, cGAMP by RapidFire MS. inhibition, % at 12.5 µM. Q8C6L5;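 active = inhibition of cGAS enzyme activity at or above 60%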;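 note: enzyme stimulated by 45 bp dsDNA with ATP and GTP substrates; cGAMP share of summed cGAMP plus half ATP and half GTP signals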
Numbers stand for hits. This excerpt belongs to a sample that is enriched for hits.

Screening O=S(=O)(N=Cc1c(O)ccc2ccccc12)c1ccccc1 returned mcGAS RapidFire inactive.
`Cc1ccc(Cl)cc1N=Cc1nc(-c2ccc(Cl)cc2)oc1O` gave mcGAS RapidFire inactive.
`Oc1oc(-c2cccc3ccccc23)nc1C=Nc1cccc(F)c1` gave mcGAS RapidFire inactive.
Screening Cc1cnc(C)c(N(C)C)n1 returned mcGAS RapidFire 93.2.
For Cc1cc(O)ccc1C(=O)O the results were mcGAS RapidFire inactive.
Screening Cc1cc(NCc2ccc(Cl)cc2)n(C2CCS(=O)(=O)C2)n1 (configuration not stated) returned mcGAS RapidFire inactive.
Screening CC(OC(=O)C1CCN(C(=O)c2ccco2)CC1)C(=O)N(C)c1ccccc1 (configuration not stated) returned mcGAS RapidFire inactive.
CC(C)N1C(=O)C(=Cc2ccc([N+](=O)[O-])cc2)SC1=S was read as mcGAS RapidFire inactive.
Screening CCN(Cc1cccc(F)c1)C(=O)Cn1cnc2ccccc2c1=O returned mcGAS RapidFire inactive.
`N#Cc1ccc([N+](=O)[O-])c(O)c1` gave mcGAS RapidFire inactive.
For CCSc1nnc2c3ccccc3n(C)c2n1 the results were mcGAS RapidFire inactive.
CCCn1cc(NC(=O)c2cc(-c3ccccc3)on2)cn1 was read as mcGAS RapidFire 71.9.
For CC(CCn1cccn1)n1ccnc1-c1cc2ccccc2o1 (configuration not stated) the results were mcGAS RapidFire inactive.
For CCN(CC(=O)Nc1c(Cl)cccc1Cl)C(=O)CC1Sc2ccccc2NC1=O (configuration not stated) the results were mcGAS RapidFire inactive.
`CN(C)S(=O)(=O)c1cccc(C(=O)NC2CCc3ccccc32)c1` (configuration not stated) gave mcGAS RapidFire inactive.
`CCOC(=O)c1nn(-c2ccc(F)cc2)c(=O)cc1OCC(=O)Nc1c(C)cc(C)cc1C` gave mcGAS RapidFire inactive.
Screening CCCCCC(=O)NC(N1CCCCC1)C(Cl)(Cl)Cl (configuration not stated) returned mcGAS RapidFire inactive.
`CC(C)C(=O)Nc1cc(C2CC2)nn1C1CCS(=O)(=O)C1` (configuration not stated) gave mcGAS RapidFire 82.0.
For O=C(Nc1nnc(C2CC2)s1)c1cn(-c2ccc(Br)cc2)nn1 the results were mcGAS RapidFire inactive.
For N[C@@H](Cc1cc(-c2ccc(Cl)cc2Cl)cc(CP(=O)(O)O)c1O)C(=O)O the results were mcGAS RapidFire 69.9.
For OC[C@H]1O[C@@H](Oc2ccc(O)cc2)[C@H](O)[C@@H](O)[C@@H]1O the results were mcGAS RapidFire inactive.
`O=C(O)CC12CSc3[nH]c(=O)sc3C1c1ccccc1OC2=O` (configuration not stated) gave mcGAS RapidFire inactive.
`CCOC(=O)C(Cc1ccccc1)N(C(=O)c1ccoc1)C1CC1` (configuration not stated) gave mcGAS RapidFire inactive.
For O=C(O)C1CSC(c2cc(Br)ccc2O)N1 (configuration not stated) the results were mcGAS RapidFire inactive.
`O=C(O)C12CC3CC(CC(C3)C1)C2` gave mcGAS RapidFire inactive.
For COc1ccc2cc(CN3CCCN(c4ccncc4)CC3)c(=O)[nH]c2c1 the results were mcGAS RapidFire 60.
For Nc1ccc2c(c1N)C(=O)c1ccccc1C2=O the results were mcGAS RapidFire inactive.
Screening C/C(=N/Nc1nc(-c2ccc(F)cc2)cs1)c1nonc1C returned mcGAS RapidFire inactive.
`c1sc2c(c1CN1CCCCCC1)CCCC2` gave mcGAS RapidFire inactive.
Screening Cc1cccc(C(=O)N2CCCC(CO)(Cc3ccccc3C)C2)n1 (configuration not stated) returned mcGAS RapidFire inactive.
For COc1ccc(C=Cc2sc3ccccc3[n+]2CCCS(=O)(=O)O)cc1OCc1ccccc1 the results were mcGAS RapidFire inactive.
Cc1ccc(-c2nccn2-c2cccc(-c3nnc(C)s3)c2)o1 was read as mcGAS RapidFire inactive.
CCC1(O)CC(OC2CC(N(C)C)C(OC3CC(O)C(OC4CCC(=O)C(C)O4)C(C)O3)C(C)O2)c2c(cc3c(c2O)C(=O)c2c(O)cccc2C3=O)C1C(=O)OC (configuration not stated) was read as mcGAS RapidFire 96.6.
For Cc1ccc(Cl)cc1N=Cc1nc(-c2cccc3ccccc23)oc1O the results were mcGAS RapidFire 82.6.
Cc1cccc2c1C(NC(=O)Cc1c(C)nn(-c3ccccc3)c1C)C(=O)N2 (configuration not stated) was read as mcGAS RapidFire inactive.
`O=S(=O)(/C=C/c1ccccc1)NCCSCc1ccccc1` gave mcGAS RapidFire inactive.
Cc1ccccc1CC1(CO)CCCN(C(=O)CN2CCOc3ccccc3C2)C1 (configuration not stated) was read as mcGAS RapidFire inactive.
Screening CCOC(=O)c1c(NC(=O)c2cccc([N+](=O)[O-])c2)sc(C(=O)Nc2ccccc2C)c1C returned mcGAS RapidFire inactive.
For COc1cc2nc(CN3CCN(Cc4ccc(C(C)C)cc4)CC3)[nH]c(=O)c2cc1OC the results were mcGAS RapidFire inactive.

High-throughput results as filed in PubChem BioAssay.
